KB-3-1 tox: kills parental KB-3-1 adenocarcinoma cells; 1.4% of 400,000 active; AID 1347075; Potency, µM (doses to about 46.1 µM), hits mostly cytotoxic; KB-3-1 viability, CellTiter-Glo ATP luminescence, 72 h; also: nearly all actives have a fitted effect of over 60% in size
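Cytotoxicity in the drug-sensitive parental line KB-3-1 was scored as loss of CellTiter-Glo luminescence following 72 h incubation with compound. Values come from curve fitting of normalized concentration-response data.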
HT1080NT lethal: kills 2HG-producing HT-1080-NT fibrosarcoma cells | HT-1080-NT fibrosarcoma viability, CellTiter-Glo ATP luminescence, 48 h | Potency, µM (top dose mostly 46.1 µM), without a hit: at the highest dose activity, negative = less viability, most hits filed as cytotoxic | 1.6% of 360,000 active;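 also: NT is the 2HG producing partner of a matched IDH1 knockdown line; 0% = DMSO-treated cells and -100% = media-only wells without cells; nearly all actives have a fitted effect of over 55% in size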
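A 48-hour cytotoxicity screen used HT-1080-NT cells plated 2 hours before compound delivery. ATP-based CellTiter-Glo luminescence measured viability, normalized to DMSO and no-cell controls.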
HT1080 IDH1KD tx: kills HT-1080 cells with IDH1 knockdown; HT-1080 IDH1 knockdown viability, ATP luminescence, 48 h; Potency, µM (top dose mostly 46.1 µM), for the others: at the top dose activity, negative = toxicity, hits mostly cytotoxic; 2% of 360,000 active; AID 686971;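 also: 0% = DMSO wells and -100% = cell-free medium wells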
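After a 2 h attachment period, IDH1KD HT-1080 cells took pin-transferred compound for 48 h at 37 °C; ATP-based luminescence after 10 min room-temperature reagent incubation reported viability.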
KB-V1 MDR tox: kills drug-selected multidrug resistant KB-V1 cells; KB-V1 MDR cells viability, CellTiter-Glo, 72 h; Potency, µM (titrated, usually from 46.1 µM), usual class: cytotoxic; 3.4% of 400,000 active; also: nearly all actives have a fitted effect of over 60% in size
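Drug-selected KB-V1 cells, grown in DMEM lacking phenol red with 10% FBS, receive compound titrations; after three days at 37 degrees C, surviving cell ATP is quantified by CellTiter-Glo luminescence and responses normalized and curve-fitted.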
DT40 TDP1 no CPT: qHTS for Inhibitors of human tyrosyl-DNA phosphodiesterase 1 (TDP1): qHTS in cells in absence of CPT. AID 686978, 2013. DT40 Tdp1-/- hTDP1 cells, no CPT, ATP luminescence, 48 h. 15% of 420,000 active. Potency, µM (top dose mostly 46.2 µM), for the others: at the highest dose activity change, negative = growth inhibition, hits mostly inhibitors; also: nearly all actives have a fitted effect of over 55% in size
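Readout: luminescence from CellTiter-Glo after 30 min in the dark at RT. Cells: DT40 Tdp1-/- with stable hTDP1, 400/well. Exposure: compounds alone, ≥48 hr, 37 °C.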
TDP1 cell CPT: DT40-hTDP1 cell growth loss with CPT; chicken DT40 Tdp1-/-;hTDP1 cells + 20 nM CPT, ATP luminescence, 48 h; Potency, µM (doses to about 46.2 µM), for inactives: at the highest dose activity change, negative = growth inhibition, actives largely listed as inhibitors; 12% of 420,000 active; also: nearly all actives have a fitted effect of over 55% in size
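Chicken DT40 Tdp1-/- cells stably complemented with human TDP1 were seeded at 400 cells/well in medium containing 20 nM camptothecin, exposed to pin-transferred compounds, and grown at 37 °C for at least 48 hr. Viability was read as ATP luminescence.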
* marks the source's active call; other numbers are inactive results; i = inactive; ? = inconclusive; / = not tested or not shown; ! = repeats disagree; [ ] = remark or other dose. Sampled rows, rich in hits. Any-hit rate of the full collection: about 19%. Calls follow the shape of the dose curve; as a rule, active = well fitted curve in the direction sought with a large enough effect; inconclusive = small, poorly fitted or top-dose-only effect, or another doubt; inactive = no such curve, though single readings can be large; an effect the other way counts as inactive or inconclusive. Unless noted, % is scaled to controls: 0 for no effect and ±100 for the full control effect; potency is read from the fitted curve at half-maximal effect.

SMILES | KB-3-1 tox | HT1080NT lethal | HT1080 IDH1KD tx | KB-V1 MDR tox | DT40 TDP1 no CPT | TDP1 cell CPT
O=S(=O)(c1ccccc1Cl)N1CCC(O)(c2cccnc2)CC1 | i | 5.8% | 4.9% | ? | ? | -0.1%
Cc1csc(C(=O)O)c1NC(=O)c1c(Cl)cccc1Cl | i | 2.1% | 3.6% | i | -4.5% | -9.2%
CCC1Sc2ccc(S(=O)(=O)CCC(=O)Nc3c(Cl)cc(OC)cc3OC)cc2NC1=O (stereo unspecified) | i | 0.4% | -4.9% | i | ? | ?
CCOC(=O)N1CCC(N2Cc3cccc(C(=O)NC(C)c4ccc5c(c4)OCCO5)c3C2=O)CC1 (stereo unspecified) | i | -10.6% | -1.1% | i | 23.1µM* | ?
C=CCCC(=O)Nc1nc(C)c(-c2csc(Nc3ccccc3OC)n2)s1 | 7.31µM* | ? | 16.4µM* | ? | 7.31µM* | 6.51µM*
N#CC1=C(N)C(C#N)(C#N)[C@H](c2ccoc2)[C@H]2CN(Cc3ccccc3)CC=C12 | 5.17µM* | ? | 2.59µM* | ? | 5.8µM* | 5.8µM*
CCN(CC)C(=O)CSc1nnc2nnc3cc(Cl)ccc3n12 | ? | ? | ? | ? | ? | -18.7%
CCN(CC)S(=O)(=O)c1cccc(NC(=O)c2cccc(S(=O)(=O)N3CCCC3)c2)c1 | i | -7.7% | -18.5% | ? | 16.4µM* | ?
Cc1cc(OCc2cc(C(=O)N3CCC(Oc4cccnc4)CC3)no2)cc(C)c1Cl | i | -4.2% | ? | ? | 14.6µM* | 13µM*
CSc1nsc(SCC(=O)Nc2ccccc2C(=O)O)n1 | ? | -2.2% | -0.6% | i | -28.2% | ?
COc1ccc(OC)c(N(CCN2C(=O)c3ccccc3C2=O)C(=O)CCl)c1 | ? | ? | 16.4µM* | ? | 20.6µM* | ?
Cn1c(N2CCCCC2)nc2c1c(=O)n(Cc1cccc(Br)c1)c(=O)n2C | i | 5.0% | 15.2% | 10.3µM* | -22.0% | 2.5%
O=C(CN1C(=O)NC2(CCCC2)C1=O)OCc1cc(=O)n2cc(Br)ccc2n1 | i | -2.2% | -0.4% | i | -1.0% | -4.9%
COc1cc(OC)cc(-c2nc(-c3cccc(C)c3)no2)c1 | i | / | / | i | ? | -19.4%
FC(F)(F)c1cc(CCN2CCNC[C@@H]2CC2CCCCC2)cc(C(F)(F)F)c1 | i | ? | ? | i | ? | 23.1µM*
Cc1ccc(S(=O)(=O)NCC(=O)N/N=C/c2ccccc2O)cc1 | i | ? | ? | i | 6.51µM* | 5.17µM*
COc1ncc2nc(-c3ccccc3)c(=O)n(CCc3ccccc3)c2n1 | / | / | / | / | 3.5% | 0.9%
Cc1nc(-c2ccc(S(=O)(=O)N(C)Cc3ccccc3)cc2)co1 | i | / | / | i | 20.6µM* | 25.9µM*
COc1ccccc1NC(=O)C(=O)N1N=C(C(C)C)CC1(O)C(F)(F)F (stereo unspecified) | i | ? | ? | i | 5.0% | -0.9%
Cc1ccc(N=C2C(=O)Nc3ccccc32)c(C)c1 | i | -5.8% | -0.6% | i | -4.1% | 3.6%
Cc1c2ccccc2cc[n+]1C | i | / | / | i | -15.9% | -6.2%
COc1ccc(C(O)c2nc(-c3ccc4ccccc4c3)cs2)cc1 (stereo unspecified) | i | -28.3% | -14.1% | i | 16.4µM* | ?
CCc1ccccc1NC(=O)CNCC(=O)Nc1ccccc1CC | i | 24.7% | 14.6% | i | -18.0% | -19.8%
C/C(=N\NC(=O)c1nnn(-c2nonc2N)c1CN(C)c1ccccc1)c1ccccn1 | 5.8µM* | ? | ? | ? | 4.61µM* | 4.61µM*
